In PubChem BioAssay (Tox21):
Results filed as inconclusive are left out. Entries that show only a call come without a potency. Activity calls are given as the source filed them. Calls come from the whole dose curve. Numbered stars: 1 amine (or outer) side, 2 acyl side, 3 side chain; on linkers, the order of the positions; unused ones are H or OH. Bridge positions count the residues as written; N and C are the ends. Square brackets hold non-standard residues; d marks the D form. Peptide text beside a SMILES is read from it. I, II: the chains in the order shown. Actinocin(9to1) = Cc1c2oc3c(C)ccc(C(=O)[*:1])c3nc-2c(C(=O)[*:2])c(N)c1=O; NMeV = CN[C@H](C(=O)O)C(C)C; Sar = CNCC(=O)O

Assay: p53 small molecule agonists, cell-based qHTS assay with rat liver microsomes (AID 1963578)
Settings: HCT-116 p53RE-bla, beta-lactamase ratio, 16 h; series mostly up to 66 µM
Description: U.S. Tox21 Program National Center for Advancing Translational Sciences [NCATS] Division of Preclinical Innovation [DPI] U.S. Environmental Protection Agency [EPA] National Institutes of Environmental Health Sciences [NIEHS] National Toxicology Program [NTP] U.S. Food and Drug Administration [FDA] Tox21 Assay Overview: p53, a tumor suppressor protein, is activated following cellular insult, including DNA damage and other cellular stresses. The activation of p53 regulates cell fate by inducing DNA repair, cell cycle arrest, apoptosis, or cellular senescence. The activation of p53, therefore, is a good indicator of DNA damage and other cellular stresses. […] The activation of the reporter gene under culture conditions can be detected by fluorescence intensity. This cell line was used to screen the Tox21 10K compound library in the condition of presence of rat liver microsomes and to identify agonists that activate the p53 signaling pathway after in vitro metabolic activation (Ooka et al., Archive of Toxicology 96:1975-1987, 2022).
Tox21 Assay Protocol Summary: The p53RE-bla cells were dispensed at 4,000cells/3ul/well in 1536-well black-clear bottom plates. After the assay plates were incubated at 37 C, 5% CO2 incubator for 5 hours, 23 nL of compounds dissolved in DMSO, positive controls or DMSO only was transferred to the assay plate. Following compound addition, 3 uL of rat liver microsomes (Molecular Toxicology, Boone, NC) at final concentration of 0.5 mg/mL and 1uL of Beta-Nicotinamide adenine dinucleotide 2-phosphate (NADPH) at final concentration of 0.5 mg/mL were transferred to the assay plate. The plates were incubated at 37 C for 16 hours. 1 uL of LiveBLAzer detection mixture was added to each well and the plates were incubated at room temperature in the dark for 2 h.

Compound | Potency | activation
CSCCC=O | inactive | 
O | inactive | 
O=C1NCCN1CCO | inactive | 
CC(=O)OCCCc1ccccc1 | inactive | 
C[Si](C)O[Si](C)(C)O[Si](C)(C)O[Si](C)C | inactive | 
COc1ccc(-c2coc3cc(O)cc(O)c3c2=O)cc1 | inactive | 
CC(C)C(=O)Nc1cccc(C2CN3CCSC3=N2)c1 (stereo not given) | inactive | 
Cc1c2oc3c(C)ccc(C(=O)N[C@@H]4C(=O)N[C@H](C(C)C)C(=O)N5CCC[C@H]5C(=O)N(C)CC(=O)N(C)[C@@H](C(C)C)C(=O)O[C@@H]4C)c3nc-2c(C(=O)N[C@@H]2C(=O)N[C@H](C(C)C)C(=O)N3CCC[C@H]3C(=O)N(C)CC(=O)N(C)[C@@H](C(C)C)C(=O)O[C@@H]2C)c(N)c1=O (I: T[dV]P[Sar][NMeV] / II: T[dV]P[Sar][NMeV]; ester I:1-I:C, II:1-II:C; linker I:N-II:N via Actinocin(9to1)) | inactive | 
CCCCCCCCN(C)C | inactive | 
COc1cc(Cl)ccc1Cl | inactive | 
COc1cc(/C=C/C(=O)O[C@H]2CC[C@]34C[C@]35CC[C@]3(C)[C@@H]([C@H](C)CCC=C(C)C)CC[C@@]3(C)[C@@H]5CC[C@H]4C2(C)C)ccc1O | inactive | 
CS(C)(=O)=O | inactive | 
COCC(C)OC(C)=O (stereo not given) | inactive | 
NC(=S)N/N=C/c1cccnc1 | inactive | 
O=C(O)c1cc(=O)[nH]c(=O)[nH]1 | inactive | 
O=C(c1ccccc1O)c1ccccc1O | inactive | 
CC(C)(C)OC(=O)c1cccc(N)c1 | inactive | 
Cc1ccccc1S(N)(=O)=O | inactive | 
CC(C)(C)c1cc(C(C)(C)C)c(O)c(C(C)(C)C)c1 | inactive | 
C[C@@H]1CCN(C(=O)[C@H](CCCN=C(N)N)NS(=O)(=O)c2cccc3c2NC[C@H](C)C3)[C@@H](C(=O)O)C1 | inactive | 

Compound | Potency | activation
COC(=O)CCCCC(=O)O | inactive | 
N[C@@H](CCC(=O)Nc1ccc([N+](=O)[O-])cc1)C(=O)O | inactive | 
CC(C)c1cccc(C(C)C)c1N | inactive | 
Nc1cc([N+](=O)[O-])ccc1Cl | inactive | 
C/C=C/C(=O)CCCC | inactive | 
COc1cc(S(N)(=O)=O)cc(C(=O)O)c1OC | inactive | 
FC(F)(F)c1ccccc1 | inactive | 
Nc1cc([N+](=O)[O-])ccc1O | inactive | 
CNc1ccccc1 | inactive | 
CCCCCCCCCCCCC(=O)O | inactive | 
CCCCOCCOCCOCCCC | inactive | 
CC(=O)O[C@H](CC(=O)[O-])C[N+](C)(C)C | inactive | 
O=c1cccc[nH]1 | inactive | 
CC1=CC[C@H](CC=O)C1(C)C | inactive | 
Nc1c(NC/C=C\COc2cc(CN3CCCCC3)ccn2)c(=O)c1=O |  | 0.229% [at 13.6 µM] (inactive)
Cc1ccc(CO)cc1 | inactive | 
CC/C=C\CC1=C(C)CCC1=O | inactive | 
CC(=O)O[C@H]1C[C@@H]2CC[C@@]1(C)C2(C)C | inactive | 
CCN(CCO)c1cccc(C)c1 | inactive | 
CCCCC/C=C/C=C/C=O | inactive | 
